Rab9 promoter act – activators of Rab9 promoter. Huh7 Rab9 promoter-luciferase reporter, luminescence, 24 h. Potency, µM (series often up to 9.22 µM), usual class: activators. hit rate 2.8% among 320,000. AID 485297; note: nearly all actives have a fitted effect of over 60% in size
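Rab9 promoter-driven luciferase in stably transfected Huh7 cells; 1500 cells/well rested 2 h, exposed to compound in DMSO for 24 h at 37 °C, 5% CO2. Luminescence read 10 min after adding luciferase reagent at ambient temperature.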
SMN2 splice up – SMN2 splice variant enhancement; HEK293 SMN2-luciferase splicing reporter, luminescence, 30-36 h; hit rate 2.8% among 210,000; Potency, µM (highest dose often 46.1 µM), usual class: activators; note: nearly all actives have a fitted effect of over 55% in size
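HEK293 cells carry an SMN2 […]–luciferase reporter in which exon 7 inclusion puts luciferase in frame. Cells were plated 10-12 h before compound addition, then incubated 30-36 h at 37C. ONE-Glo luminescence was read; sodium butyrate at 4.5 mM final served as control.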
FLuc counter – counter-screen for miR-21 project: firefly luciferase inhibitors or activators | P08659 | purified FLuc, Km substrates, luminescence inhibition | Potency, µM (top dose mostly 57.5 µM), most hits filed as inhibitors | hit rate 6.9% among 360,000; note: nearly all actives have a fitted effect of over 55% in size
Target sequence (P08659 whole entry, looked up): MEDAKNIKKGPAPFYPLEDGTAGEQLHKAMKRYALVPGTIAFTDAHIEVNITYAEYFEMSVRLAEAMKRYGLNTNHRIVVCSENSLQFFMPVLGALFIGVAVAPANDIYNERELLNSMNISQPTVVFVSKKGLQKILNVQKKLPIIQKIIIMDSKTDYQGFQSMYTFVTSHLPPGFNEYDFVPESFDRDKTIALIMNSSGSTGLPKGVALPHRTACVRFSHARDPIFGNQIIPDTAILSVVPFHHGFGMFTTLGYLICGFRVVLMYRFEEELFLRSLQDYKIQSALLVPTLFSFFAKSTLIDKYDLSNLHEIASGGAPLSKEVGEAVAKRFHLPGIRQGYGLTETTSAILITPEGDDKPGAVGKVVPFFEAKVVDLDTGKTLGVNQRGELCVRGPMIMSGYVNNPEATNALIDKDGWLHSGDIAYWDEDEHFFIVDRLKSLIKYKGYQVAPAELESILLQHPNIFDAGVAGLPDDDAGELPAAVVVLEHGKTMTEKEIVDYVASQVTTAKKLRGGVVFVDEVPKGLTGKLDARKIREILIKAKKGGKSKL
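Biochemical qHTS of compounds, final roughly 60 µM downward over six points, against 10 nM purified firefly luciferase using Km concentrations of substrates (10 uM D-luciferin, 10 uM ATP) in Tris acetate pH 7.5 buffer; luminescence output.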
NPC1 promoter act – NPC1 promoter activation | Huh7 NPC1 promoter luciferase reporter, 24 h | Potency, µM (highest dose often 9.22 µM), hits mostly activators | hit rate 2.4% among 320,000 | AID 485313; note: nearly all actives have a fitted effect of over 60% in size
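In 1536-well qHTS, Huh7 cells harboring an NPC1 promoter–luciferase construct received compound for 24 h; activation was quantified by luminescence following luciferase reagent addition.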
ELG1 genotox – genotoxicity induction in ELG1-luciferase HEK293T cells; HEK293T ELG1-luciferase reporter, luminescence, 16 h; Potency, µM (doses to about 46 µM), hits mostly activators; hit rate 1.3% among 330,000; AID 504466; note: nearly all actives have a fitted effect of over 60% in size
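16 hr compound incubation (37 °C, 5% CO2) of HEK293T cells carrying luciferase-tagged ELG1; luciferase then measured by ONE-Glo luminescence after 30 min at RT.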
Hits are given with their value; 0 = inactive; ? = inconclusive; - = no result given; [ ] = remark or other dose. Compounds with a hit are over-represented: about 7.4% of the library has one in this group of screens. Calls come from the whole dose curve; as a rule, active = well fitted curve in the direction sought with a large enough effect; inconclusive = small, poorly fitted or top-dose-only effect, or another doubt; inactive = no such curve, though single readings can be large; an effect the other way counts as inactive or inconclusive.

SMILES	Rab9 promoter act	SMN2 splice up	FLuc counter	NPC1 promoter act	ELG1 genotox
Cc1ccc(NC(=O)c2ccc3c(c2)NC(=O)CS3)nc1	?	-	?	?	9.2µM
O=C(/C=C/c1ccc(O)cc1)c1ccc(NC2=C(N3CCCCC3)C(=O)c3ccccc3C2=O)cc1	0	0	7.57µM	0	0
CCOC(=O)c1ccccc1NC(=O)Cn1ncc2c1-c1ccccc1OC2	-	0	0	-	-
Cc1ccc(C)c(NC(=O)Cn2c(-c3nonc3N)nc3ccccc32)c1	-	0	0	-	-
Cc1ccc(-n2cc(CN3CCN(Cc4nccn4C)CC3)c(-c3ccc(F)cc3)n2)cc1	0	-	?	0	0
O=C(Nc1ccc(NC(=O)c2cccc([N+](=O)[O-])c2)cc1)c1cccc([N+](=O)[O-])c1	0	-	0	0	0
Cc1[nH]c2ccc(C(=O)N3CCN(Cc4ccccc4)CC3)cc2c1C	0	-	6µM	0	0
Cc1c(NC(=S)N/N=C/c2ccc(Br)cc2)c(=O)n(-c2ccccc2)n1C	0	-	0	0	0
CCC/C=C(\CCC)C(NC(=O)Oc1ccc(F)cc1)c1ccc(C(=O)OC)cc1 (stereo not given)	-	0	-	-	-
Fc1cccc(Cl)c1Cc1noc(/C=C/c2ccccc2)n1	?	-	13µM	?	0
CCn1nc(NS(=O)(=O)c2ccc(NC(C)=O)cc2)c2cc3ccc(C)cc3nc21	0	-	26.9µM	0	0
Cc1ccc(-c2cnc(-c3ccccc3C(=O)O)o2)cc1	?	-	13.5µM	?	?
O=C(O)CN1C(=O)/C(=C/c2ccc(SCc3ccccc3)o2)SC1=S	0	0	19µM	0	0
O/N=C/c1ccc(OCc2ccccc2)c(Br)c1	3.16µM	15.8µM	7.57µM	0	14.6µM
O=C(O)/C=C/c1cn(-c2ccccc2)nc1-c1cc2ccccc2o1	0	-	15µM	0	0
Cc1ccc(COn2c(-c3ccc(Cl)cc3)nc3ccc([N+](=O)[O-])cc32)cc1	?	?	17µM	?	0
COc1ccc(NC(=O)Nc2ccc(Br)cn2)cc1	2.8µM	?	0	3.5µM	0
COC(=O)C1=C(C(=O)OC)[C@@H]2N(C)c3ccc(OC)cc3[C@@]23C[C@@H](C(=O)OC)N(S(=O)(=O)c2c(C)noc2C)C3=N1	-	0[9.22 µM]	-	-	-
COC(=O)CSc1nc2sc3c(c2c(=O)n1-c1ccccc1C)CC(C)(C)OC3	-	0	0	-	-
COc1ccc(NC(=O)c2nnn(CC(=O)Nc3ccc4c(c3)OCO4)c2N)c(OC)c1	0	-	1.9µM	0	0[9.26 µM]
CCc1ccc(-c2nc(CSCC(=O)NC3CC3)c(C)o2)cc1	0	-	19µM	0	0
O=C(Nc1ccc(Cl)c(Cl)c1)N1CCC(N2CCCCC2)CC1	0	0	0	0	0
Cc1ccc(CCNC(=O)c2cc3cc(S(=O)(=O)N4CCCCC4)ccc3n2C)cc1	-	-	0	-	-
c1ccc(-c2ccc(-c3nccc4ccccc34)[nH]2)cc1	1µM	-	0.15µM	?	?
CCOC(=O)c1[nH]c(C)c(C(=O)O)c1C	0	0	0	0	0
SMILES	Rab9 promoter act	SMN2 splice up	FLuc counter	NPC1 promoter act	ELG1 genotox
O=C(OCC#CCNc1nnc(-c2cccc3ccccc23)o1)c1cccs1	0	-	0	0	-
CC(=O)n1cc(/C=N/NC(=O)c2ccccc2Cl)c2ccccc21	0	-	19µM	0	0
COc1ccc(-c2cc(C(=O)OC3CCOC3=O)c3ccccc3n2)cc1 (stereo not given)	0	0	7.57µM	0	0
CC[C@]1(C(=O)OC)[C@H]2C(=O)N(C)C(=O)[C@H]2[C@H]2CN=C(SCc3ccc(C#N)cc3)N21	-	-	-	-	0
Cc1cccc(-c2noc(CN(C(C)C)S(=O)(=O)c3ccc(Br)cc3)n2)c1	-	0	0	-	-
COc1ccccc1/C=C1\SC(N2CCC(C)CC2)=NC1=O	0	-	12µM	0	?
CC1CCN(S(=O)(=O)c2ccc3c(c2)CCN3C(=O)Nc2ccc(Br)cc2F)CC1	-	0	0	-	-
COc1c(O)ccc(/C=N\NC(=O)c2ccc3c(c2)OCO3)c1[N+](=O)[O-]	0	-	15µM	0	0
Cc1ccc(SCc2nc3ncccn3c2Br)cc1	0	-	?	0	0
COc1ccc(C2CC(c3ccccc3)=NN2C(=O)c2cccs2)cc1 (stereo not given)	?	-	17µM	0	0
O=C(CC(c1cccs1)N1Cc2ccccc2C1=O)Nc1ccccc1F (stereo not given)	-	-	0	-	-
COc1cccc(/C=C2\N=C(C3CCCCC3)OC2=O)c1OC	0	0	15µM	0	0
Cc1ccc(/C=C/S(=O)(=O)NCCC(=O)NCc2ccc(F)cc2)cc1	0	-	0	0	0
Cc1nc2nc(COc3ccccc3)[nH]n2c(=O)c1Cl	0	0	19µM	0	0

Screening data (PubChem BioAssay)
